From PubChem BioAssay come the findings set out here.

Records with an inconclusive call do not appear. Active and inactive are the calls of the source.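 The calls were made as follows, unless noted: active = inhibition over a set limit, the all-compound mean plus 3 SD, in both replicate runs; inconclusive = over that limit in just one replicate run; inactive = at or under that limit in both runs.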

Experiment [1] is described as follows: Her2 expression decrease, cell viability multiplex – SKBR3 breast tumor cells, AlphaScreen, ATP viability, primary screen (AID 461;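 active = Her2 level under about 52% in both replicate screens, with viability over 70% of control, limit read from the data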;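 as to Her2 level: lower value means less Her2 protein in the cells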;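 as to viability: percent of carrier control wells set as 100% viability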). The note with it: SKBR3 Her2 protein level, 18-24 h, measured here: SKBR3 viability, ATP luminescence, at 10 µM.
For experiment [2], the target named is Receptor tyrosine-protein kinase erbB-2 (Homo sapiens) (UniProt P04626). The description is as above. The following applies: 18-24 h, at 10 µM, stronger effect = lower value.
Experiment [3] is described as follows: reduced viability of SK-BR-3 breast cancer cells – cell-based, 24 h, human, pilot screen (AID 572;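 active = viability at or below 10% of carrier control in both of two separate runs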;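 also: compound exposure lasted between 18 and 24 h rather than exactly 24 h; 100% = carrier-treated control wells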). The following applies: SK-BR-3 viability, CellTiter-Glo luminescence, at 10 µM, stronger effect = lower value.
Experiment [4] is described as follows: HUVEC growth inhibition – cell-based, human, primary screen (AID 575;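 active = viability at or below 30% in both replicate assays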;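 also: 100% = median of untreated cell wells with 0.1% DMSO on each plate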). The following applies: HUVEC proliferation, CellTiter-Glo luminescence, 72 h; at 10 µM; stronger effect = lower value.
Experiment [5] can be described thus: H69AR cell proliferation blockers – human, duplicate replicates, primary screen (AID 580;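 active = viability at or under a set limit in both replicates, limit being median viability minus 3 SD, cut at about 48% in these data, passing the limit was not always enough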;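 also: 100% = mean luminescence of untreated wells and 0% = no signal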). The note with it: H69AR lung tumor cells viability, ATP luminescence, 72 h; at 10 µM; stronger effect = lower value.
Experiment [6] can be described thus: MRP1 drug-resistance reversers in H69AR cells – cell-based, doxorubicin co-treatment, pilot screen (AID 601;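 active = viability loss from added drug above about 55%, and viability with drug at most 40%, in both replicates, limit read from the data, passing the limit was not always enough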). The following applies: CellTiter-Glo, 72 h, at 10 µM; for differential viability (reversal): stronger effect = higher value.
Experiment [7] in a line: yeast transport mutant growth inhibition pilot in 384-well plates, post-Golgi transport modulator project (AID 636; in the data active = inhibition above about 31%). The note with it: absorbance 615 nm, about 18 h, stronger effect = higher value.
Experiment [8] can be described thus: growth suppression of yeast trafficking mutant, preliminary HTS, modulators of trafficking downstream of Golgi apparatus project, 1536-format plate, OD 615 nm (AID 637; in the data active = inhibition above about 30%). The following applies: yeast transport mutant growth, absorbance 615 nm, 18 h; stronger effect = higher value.
Experiment [9] is described as follows: S. cerevisiae growth inhibition in permissive medium (OD615), pilot counter-assay for S. cerevisiae lifespan shortening project, permissive growth control (AID 705;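 active = growth inhibition above 25% in both replicates, a cutoff set 3 SD above the mean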). The following applies: OD615, 24 h, at 10 µM, stronger effect = higher value.
Experiment [10] can be described thus: S. cerevisiae growth inhibition in restrictive medium, OD615, pilot screen, restrictive growth control, yeast lifespan reduction project (AID 706;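 active = growth inhibition above a set limit, 3 SD over mean compound inhibition, in both replicates, cut at about 43% in these data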;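 also: modified DeaD lifespan yeast strain shifted to restrictive glucose medium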). The following applies: OD615, 48 h, at 10 µM, stronger effect = higher value.
Experiment [11] in a line: doxorubicin toxicity protection in MRP-1 cells – H69AR cells, CellTiter-Glo, duplicate, MRP-1 activator project, pilot screen (AID 807;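 active = viability increase at or above a cutoff of the median across tested compounds plus 3 SD, cut at about 8.5% in these data, passing the limit was not always enough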;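 also: compound pretreatment 18-22 h then 72 h combined with doxorubicin; 0% = doxorubicin alone and 100% = vehicle without doxorubicin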). The following applies: H69AR viability with doxorubicin, CellTiter-Glo luminescence; at 10 µM; stronger effect = higher value.
Experiment [12] in a line: viability of HCT116 without oncogenic beta-catenin – human colon tumor cells, pilot screen (AID 823;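 active = cell viability at or below a set limit in both duplicate runs, the limit being the all-compound median minus 4 SD, cut at about 23% in these data, passing the limit was not always enough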;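 also: 0% = wells killed by 20 µM Hyamine and 100% = untreated DMSO cell wells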). The note with it: HCT116 beta-catenin knockout viability, CellTiter-Glo, 60 h; at 10 µM; stronger effect = lower value.
Experiment [13] in a line: viability of PTEN-null HCT116 cells – cell-based, HCT116 clonal line, CellTiter-Glo, pilot screen (AID 824;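 active = viability at or below 27.92% in each of two runs, the all-compound median minus 4 SD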;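 also: 0% = 20 µM Hyamine control and 100% = vehicle cell control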). The note with it: HCT116 PTEN-deleted viability, 60 h, at 10 µM, stronger effect = lower value.
The nature of experiment [14]: RAM pathway blockade in budding yeast – dse1pr::URA3 reporter, 5-FOA selection, pilot screen (AID 869).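 Also: 0% = DMSO wells with no growth and 100% = 10 µM 1-NA-PP1 with full growth; RAM network block rescues cells from 5-FOA so hits raise OD615 growth.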 The note with it: S. cerevisiae dse1pr::URA3 5-FOA growth, OD615, 2 d; at 10 µM; stronger effect = higher value; strain carries analog-sensitive mutant Cbk1 kinase.
Experiment [15] is described as follows: RAM signaling pathway blockade in yeast – S. cerevisiae, Pdr1DBD-CYC8 efflux-inhibited sensitized strain, primary screen (AID 1298;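 active = RAM network inhibition above 8.4% in each of two replicates, 3 SD over the compound average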;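 also: 0% = DMSO untreated cells without growth and 100% = 10 µM 1-NA-PP1 full growth; higher means more yeast growth rescued from 5-FOA killing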). The following applies: S. cerevisiae cbk1-as DSE1-URA3 strain, 5-FOA growth OD615, 2 d; at 50 µM; stronger effect = higher value.
[16] abbreviates: H69AR cells + 2 uM doxorubicin, measured here: viability with 2 uM doxorubicin, stronger effect = lower value.
The mark [17] stands for this setting: H69AR cells, compound alone cytotoxicity.

Sequence of Receptor tyrosine-protein kinase erbB-2 (Homo sapiens) (P04626 whole entry, looked up): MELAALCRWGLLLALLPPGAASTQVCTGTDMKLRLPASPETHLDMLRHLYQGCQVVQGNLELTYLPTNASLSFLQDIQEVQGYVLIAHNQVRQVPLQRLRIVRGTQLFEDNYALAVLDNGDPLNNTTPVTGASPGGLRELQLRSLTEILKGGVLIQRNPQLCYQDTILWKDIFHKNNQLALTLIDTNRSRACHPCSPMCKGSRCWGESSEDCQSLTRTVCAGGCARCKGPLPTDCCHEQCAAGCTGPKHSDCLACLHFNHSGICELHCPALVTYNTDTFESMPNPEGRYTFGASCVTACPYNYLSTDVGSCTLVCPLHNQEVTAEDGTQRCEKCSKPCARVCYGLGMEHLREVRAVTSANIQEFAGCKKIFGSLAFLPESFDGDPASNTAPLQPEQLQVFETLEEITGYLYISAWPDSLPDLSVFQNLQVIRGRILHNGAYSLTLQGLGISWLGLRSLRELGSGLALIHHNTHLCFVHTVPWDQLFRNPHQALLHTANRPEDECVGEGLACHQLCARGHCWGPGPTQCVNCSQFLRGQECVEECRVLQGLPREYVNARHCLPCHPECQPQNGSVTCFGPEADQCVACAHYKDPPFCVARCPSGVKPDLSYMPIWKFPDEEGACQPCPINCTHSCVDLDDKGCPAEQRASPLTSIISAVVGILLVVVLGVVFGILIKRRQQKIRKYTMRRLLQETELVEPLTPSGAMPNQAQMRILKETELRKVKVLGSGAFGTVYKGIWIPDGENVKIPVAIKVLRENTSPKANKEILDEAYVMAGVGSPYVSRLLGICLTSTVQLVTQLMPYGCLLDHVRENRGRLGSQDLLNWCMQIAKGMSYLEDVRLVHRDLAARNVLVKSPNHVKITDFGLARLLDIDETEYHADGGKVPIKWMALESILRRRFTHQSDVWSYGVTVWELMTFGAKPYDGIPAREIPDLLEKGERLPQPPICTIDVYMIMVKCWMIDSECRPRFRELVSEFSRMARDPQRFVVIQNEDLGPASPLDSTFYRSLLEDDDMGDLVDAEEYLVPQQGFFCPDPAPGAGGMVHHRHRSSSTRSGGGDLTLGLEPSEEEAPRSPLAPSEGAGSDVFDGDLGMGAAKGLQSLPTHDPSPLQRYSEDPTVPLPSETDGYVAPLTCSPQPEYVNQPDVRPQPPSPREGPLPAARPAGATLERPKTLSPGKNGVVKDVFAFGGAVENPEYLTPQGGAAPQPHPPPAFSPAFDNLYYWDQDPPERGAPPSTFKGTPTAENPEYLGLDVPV

`CCOC(=O)c1ccc(NS(=O)(=O)c2ccc3c(c2)oc(=O)n3C)cc1`: the viability is 132% in experiment [1]; 132% (inactive) in experiment [3]; 118% (inactive) in [4]; 113% (inactive) in experiment [5]; 105% in experiment [6] (setting [16]); 113% in experiment [6] (setting [17]). The viability was 101% (inactive) in experiment [12] and 86.4% (inactive) in experiment [13]. In [2], the Her2 level was 118% (inactive). In addition, in [6] (H69AR cells + 2 uM doxorubicin), the differential viability (reversal) is 7.4% (inactive). In addition, the inhibition is -0.77% (inactive) in experiment [7], -2.17% (inactive) in experiment [8] and 0.865% (inactive) in experiment [14]. Besides, the growth inhibition in [9] was -0.745% (inactive); in [10], 3.2% (inactive). Further, the viability increase in experiment [11] is 1.82% (inactive). Also, the RAM network inhibition in experiment [15] was 2.11% (inactive).
Take `CC1CCc2nn(CC(=O)NCCN3CCCCC3C)cc2C1` (stereo not drawn): the viability in experiment [1] was 85%; in [3] it was 85% (inactive); in experiment [4], 103% (inactive); in experiment [5], 90% (inactive); in experiment [6] (setting [16]) it was 92.6%; in experiment [6] (setting [17]) it was 90%. Besides, the results for the viability in [12] and in experiment [13] were 101% (inactive) and 98.5% (inactive), respectively. The Her2 level in experiment [2] was 104% (inactive). In addition, the differential viability (reversal) in [6] (H69AR cells + 2 uM doxorubicin) is -2.58% (inactive). Also, the inhibition in experiment [7] was -2.18% (inactive); in [8], 0.83% (inactive); in [14] it was 2.96% (inactive). Besides, the growth inhibition in experiment [9] was 0.05% (inactive); in [10], -11% (inactive). In addition, the viability increase in experiment [11] was -1.56% (inactive). In experiment [15], the RAM network inhibition was 1.89% (inactive).
Turning to `CCOc1ccc2nc(Nc3nc4c(c(=O)[nH]3)CCC4)nc(C)c2c1`, the viability in experiment [1] is 99.5%; in experiment [3] it was 99.5% (inactive); in experiment [4], 98.4% (inactive); in [5], 103% (inactive); in [6] (setting [16]), 97.7%; in experiment [6] (setting [17]), 103%. Further, the viability in [12] was 93.8% (inactive); in [13] it was 96.4% (inactive). Besides, the Her2 level in [2] is 99% (inactive). Moreover, the differential viability (reversal) in [6] (H69AR cells + 2 uM doxorubicin) was 5.67% (inactive). Besides, the inhibition in [7] is -4% (inactive); in experiment [8] it was 1.83% (inactive); in [14] it was 1.01% (inactive). Further, the growth inhibition in experiment [9] is -9.17% (inactive); in experiment [10], 9.05% (inactive). Also, the viability increase in experiment [11] is 0.54% (inactive). Further, the RAM network inhibition in experiment [15] is 3.45% (inactive).
On to `C=CCSc1nnc(-c2cccnc2)o1`, for which the viability in experiment [1] is 95%; in experiment [3], 95% (inactive); in experiment [4], 103% (inactive); in experiment [5] it was 96.9% (inactive); in experiment [6] (setting [16]) it was 87.8%; in experiment [6] (setting [17]) it was 96.9%. Also, the viability in experiment [12] and in experiment [13] was 101% (inactive) in each case. Moreover, in [2], the Her2 level is 99.5% (inactive). In addition, in experiment [6] (H69AR cells + 2 uM doxorubicin), the differential viability (reversal) is 9.17% (inactive). In addition, the inhibition in experiment [7] was -5.6% (inactive); in [8] it was 9% (inactive); in [14] it was 0.94% (inactive). Besides, the growth inhibition in [9] is -1.77% (inactive); in [10], 7.71% (inactive). The viability increase in experiment [11] was -1.02% (inactive). The RAM network inhibition in [15] is 0.16% (inactive).
Consider `COC(=O)CSC1=NS(=O)(=O)c2ccccc21`, for which the viability in [1] is 143%; in experiment [3] it was 143% (inactive); in [4], 60% (inactive); in experiment [5], 62.6% (inactive); in [6] (setting [16]) it was 89.3%; in experiment [6] (setting [17]) it was 62.6%. Also, the viability in [12] was 99.4% (inactive); in [13], 96.4% (inactive). Besides, the Her2 level in experiment [2] is 92% (inactive). Besides, in experiment [6] (H69AR cells + 2 uM doxorubicin), the differential viability (reversal) was -26.7% (inactive). For the same compound, the inhibition in [7] is -7.43% (inactive); in experiment [8] it was -2.3% (inactive); in experiment [14], -0.34% (inactive). The figures for the growth inhibition in experiment [9] and in experiment [10] were 94.3% (active) and 98.3% (active), respectively. In [11], the viability increase is -0.32% (inactive). In experiment [15], the RAM network inhibition was -1.77% (inactive).
For the compound `COC(=O)c1ccsc1NC(=O)CN1C(=O)CCC1=O`, the viability in experiment [1] was 83.5%; in experiment [3], 83.5% (inactive); in [4] it was 83.1% (inactive); in experiment [5] it was 91.6% (inactive); in [6] (setting [16]), 69.2%; in experiment [6] (setting [17]), 91.6%. Also, the viability is 100% (inactive) in experiment [12] and 98.7% (inactive) in [13]. Further, the Her2 level in experiment [2] was 121% (inactive). Further, the differential viability (reversal) in experiment [6] (H69AR cells + 2 uM doxorubicin) was 22.4% (inactive). The results for the inhibition in experiment [7], in [8] and in experiment [14] were -1.33% (inactive), 15.7% (inactive) and -0.08% (inactive), respectively. Further, the growth inhibition in [9] is -2.7% (inactive); in [10] it was -9.07% (inactive). The viability increase in experiment [11] was -1.57% (inactive). Besides, the RAM network inhibition in experiment [15] is 0.15% (inactive).
Take `Cc1cccc(NC(=O)CS(=O)(=O)c2cn(C)c3ccccc23)c1`: the viability in experiment [1] was 98%; in experiment [3], 98% (inactive); in experiment [4], 105% (inactive); in experiment [5], 90.6% (inactive); in experiment [6] (setting [16]) it was 92%; in experiment [6] (setting [17]) it was 90.6%. Moreover, the values for the viability in experiment [12] and in [13] were 97.1% (inactive) and 92.6% (inactive), respectively. For the same compound, the Her2 level in [2] was 95.5% (inactive). Besides, in [6] (H69AR cells + 2 uM doxorubicin), the differential viability (reversal) was -1.36% (inactive). The figures for the inhibition in experiment [7], in experiment [8] and in [14] were -3.47% (inactive), -0.98% (inactive) and 1.98% (inactive), respectively. Also, the growth inhibition in [9] was 1.62% (inactive); in experiment [10] it was -12% (inactive). In experiment [11], the viability increase is -3.05% (inactive). Besides, the RAM network inhibition in experiment [15] is 4.28% (inactive).
For the compound `c1ccc(CN2CCN(CCCNc3ccc4nnc(-c5ccccc5)n4n3)CC2)cc1`, the viability in experiment [1] was 83%; in experiment [3], 83% (inactive); in [4] it was 50.2% (inactive); in experiment [5] it was 86.3% (inactive); in experiment [6] (setting [16]) it was 30.8%; in experiment [6] (setting [17]), 86.3%. Further, the values for the viability in [12] and in [13] were 50% (inactive) and 55.5% (inactive), respectively. Besides, the Her2 level in [2] is 78.5% (inactive). For the same compound, the differential viability (reversal) in experiment [6] (H69AR cells + 2 uM doxorubicin) was 55.5% (active). Besides, the inhibition is 0.13% (inactive) in [7], -2.17% (inactive) in experiment [8] and 2.78% (inactive) in experiment [14]. Also, the results for the growth inhibition in [9] and in [10] were -8.05% (inactive) and 5.01% (inactive), respectively. Moreover, the viability increase in [11] is -7.78% (inactive). The RAM network inhibition in experiment [15] was 3.65% (inactive).
With `O=C(NCCN1C(=O)C2C3C=CC(C3)C2C1=O)N1CCOCC1` (stereo not drawn), the viability in experiment [1] is 89.5%; in experiment [3] it was 89.5% (inactive); in experiment [4] it was 90.2% (inactive); in [5] it was 93.7% (inactive); in experiment [6] (setting [16]) it was 88.9%; in [6] (setting [17]), 93.7%. Besides, the viability is 105% (inactive) in experiment [12] and 94.9% (inactive) in experiment [13]. In addition, the Her2 level in experiment [2] is 106% (inactive). In addition, the differential viability (reversal) in experiment [6] (H69AR cells + 2 uM doxorubicin) is 4.75% (inactive). For the same compound, the results for the inhibition in experiment [7], in [8] and in [14] were 0.67% (inactive), -2.5% (inactive) and 1.08% (inactive), respectively. For the same compound, the growth inhibition in experiment [9] is -8.54% (inactive); in experiment [10], 8.98% (inactive). For the same compound, in experiment [11], the viability increase was -1.43% (inactive). For the same compound, the RAM network inhibition in experiment [15] was 0.73% (inactive).
